# Results filed as inconclusive are left out. Entries that show only a call come without a potency. Active and inactive are the calls of the source. Calls come from the whole dose curve; as a rule, active = well fitted cell-killing curve with a large enough effect; inconclusive = small, poorly fitted or top-dose-only effect; inactive = flat fitted curve, though single readings scatter.
# Assay: Cell Viability - LYMP2-023 (AID 975); note: nearly all actives have a fitted effect of over 55% in size
# Details: LYMP2-023 lymphoblastoid cell viability; series mostly up to 92.2 µM
# Excerpt: NIH Chemical Genomics Center [NCGC]
# NIH Molecular Libraries Screening Centers Network [MLSCN]
# National Institutes of Environmental Health Sciences [NIEHS]
# National Toxicology Program [NTP]
# We have developed a 1536-well cell-based assay for quantitative high throughput screening (qHTS) against a number of cell lines to determine in vitro cytotoxicity of small molecules. This particular assay uses a human lymphoblastoid cell line (LYMP2-023) purchased from Coriell Institute for Medical Research.
# NCGC Assay Protocol Summary:
# The CellTiter-Glo luminescent cell viability assay (Promega) is a homogeneous method to measure the number of viable cells in culture. The end point readout of this assay is based on quantitation of intracellular ATP, an indicator of metabolic activity, using the luciferase reaction. Luciferase catalyzes the oxidation of beetle Luciferin to oxyluciferin and light in the presence of ATP. The luminescent signal is proportional to amount of ATP present.
# Using the CellTiter-Glo luminescent cell viability assay, the amount of cellular ATP was measured in the lymphoblastoid cell line with complete culture medium following compound treatment for 24 hours. The assay was performed in opaque white Kalypsys 1536-well plates. In the screen, tetraoctylammonium bromide was used as positive control. Library compounds were measured for their ability to cause acute toxicity in the cell line, as reflected by a decrease in intracellular ATP levels, in a concentration-dependent manner. […] AC50 values were determined from concentration-response data modeled with the standard Hill equation.
# qHTS protocol for CellTiter Glo lymphoblastoid cellular assay
# [Step] [Parameter] [Value] [Description]
# 1. Reagent; 5 uL; 2500 lymphoblastoid cells/well
# 2. Time; 5 hr; 37 C incubation
# 4. Controls; 23 nL; Tetraoctylammonium bromide 6.4pM to 92 uM
# 5. Time; 24 hr; 37 C incubation
# 6. Reagent; 5 uL; CellTiter Glo reagent
# 7. Time; 30 min; Room Temperature
# 8. Detection; Luminescence; Viewlux plate reader
# Keywords: cell viability, cytotoxicity, lymphoblastoid cell line, luminescence, NTPHTS, NTPHTS_NCGC, NIEHS, DSSTox, MLSMR, MLSCN, NIH Roadmap, qHTS, NCGC
# Potency is the fitted concentration of half-maximal effect.
row,SMILES,Potency
1,CCCOC(=O)c1ccccc1C(=O)OCCC,inactive
2,CCOP(=S)(OCC)SCSC(C)(C)C,inactive
3,Clc1cc(Cl)c(-c2cc(Cl)c(Cl)cc2Cl)cc1Cl,inactive
4,CCOc1ccc(N)cc1,inactive
5,COC1=CC(=O)OC(CCc2ccccc2)C1 (stereo not given),inactive
6,C=CCOC(C)=O,inactive
7,c1ccc2c(c1)CCCC2,inactive
8,ClC(Cl)=C(Cl)C(Cl)=C(Cl)Cl,inactive
9,C=CCOC(=O)c1ccccc1N,inactive
10,C1CCC2CCCCC2C1 (stereo not given),inactive
11,O=S1OCC2C(CO1)C1(Cl)C(Cl)=C(Cl)C2(Cl)C1(Cl)Cl (stereo not given),inactive
12,OCC(Br)CBr (stereo not given),inactive
13,OCC1CO1 (stereo not given),inactive
14,CC(C)(C)OOC(C)(C)C,inactive
15,C[C@]12CC[C@H]3[C@@H](CCC4=CC(=O)CC[C@@]43C)[C@@H]1CC[C@@H]2O,inactive
16,C=CC(N)=O,inactive
17,c1ccc(N=Nc2ccccc2)cc1,inactive
18,N#CCCCl,inactive
19,BrCCBr,inactive
20,C=C(C)C(=O)OCC1CO1 (stereo not given),inactive

row,SMILES,Potency
1,CCCC(=O)Cl,inactive
2,O=C1C(Cl)=C(Cl)C(=O)C(Cl)=C1Cl,25.1 µM (active)
3,ClCBr,inactive
4,Clc1ccc2ccccc2c1,inactive
5,C=CC1CC=CCC1 (stereo not given),inactive
6,O=C=NC1CCCCC1,inactive
7,Cc1ccc(O)c(C)c1,inactive
8,CC(O)CCl (stereo not given),inactive
9,CCCCCCCC(=O)Cl,inactive
10,NC(=S)Nc1ccccc1,inactive
11,Cc1ccc([N+](=O)[O-])cc1C,inactive
12,O=NN(c1ccccc1)c1ccccc1,inactive
13,O=[N+]([O-])c1ccc(Cl)c(Cl)c1,inactive
14,C=CCc1ccc(OC)cc1,inactive
15,COc1ccc(N)cc1,inactive
16,CN=C=S,inactive
17,CCCSC(=O)Cl,inactive
18,ClC(Cl)(Cl)c1ccccc1,inactive
19,CCCCOC(=O)c1ccccc1C(=O)OCCCC,inactive
20,ClC(Cl)=C(Cl)Cl,inactive

# — PubChem BioAssay (NCATS)
